Only a selection was taken, and hits are over-represented in it overall.
miR122 inh – raises miR-122 sensor activity in Huh7 cells; Huh7 psiCHECK-miR122 Renilla luciferase sensor, 48 h; activation, % at 12.5 µM; 0.14% of 340,000 active;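 active = mean activation of 30% or more, with every replicate also reaching 30%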;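 note: 0% = median of neutral control wells and 100% = median of positive control wells; higher luciferase signal means stronger suppression of miR-122 activity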
* hit, by the source's call.

SMILES	miR122 inh
COCCNC(=O)C[C@@H]1CC[C@H]2[C@H](COc3ccc(NC(=O)Cc4ccccc4)cc3C(=O)N2C)O1	-106.7
C[C@H](CO)N1C[C@H](C)[C@H](CN(C)Cc2cncnc2)Oc2ncc(C#Cc3ccccn3)cc2C1=O	-2.8
C[C@@H]1CN([C@@H](C)CO)C(=O)c2cc(-c3cccc(F)c3)cnc2O[C@H]1CN(C)S(C)(=O)=O	-2.8
COc1ccc(NS(=O)(=O)c2cccc(NC(=O)COc3ccccc3[N+](=O)[O-])c2)cc1	-145.8
COc1ccc(CN(C)C[C@@H]2OCCCC[C@H](C)Oc3ccc(NC(=O)Nc4ccc(C(F)(F)F)cc4)cc3C(=O)N([C@H](C)CO)C[C@H]2C)cc1	31.6*
CCCNC(=O)Nc1ccc2c(c1)OC[C@H](C)N(C)C[C@@H](C)[C@@H](OC)CN(C)C2=O	-2.8
C[C@@H]1CN([C@@H](C)CO)S(=O)(=O)c2ccc(/C=C/c3ccccc3)cc2O[C@@H]1CN(C)Cc1cccnc1	-4.9
C[C@@H]1CN([C@H](C)CO)S(=O)(=O)c2ccc(-c3ccccc3)cc2O[C@@H]1CN(C)C(=O)c1ccc2c(c1)OCO2	35.6*
C[C@H](CO)N1C[C@H](C)[C@H](CN(C)C(=O)c2ccccn2)Oc2ncc(-c3cccc(F)c3)cc2C1=O	8.2
C[C@@H]1CN([C@@H](C)CO)C(=O)c2cc(/C=C/c3ccccc3)cnc2O[C@@H]1CN(C)C(=O)Nc1ccccc1F	0.9
CC(=O)N(C)C[C@H]1Oc2cc(C#C[C@H](C)O)ccc2S(=O)(=O)N([C@H](C)CO)C[C@@H]1C	3.5
CNC[C@@H]1Oc2ncc(-c3ccc(C#N)cc3)cc2C(=O)N([C@H](C)CO)C[C@@H]1C	4.0
C[C@@H]1CN([C@@H](C)CO)C(=O)c2cc(-c3ccccc3F)cnc2O[C@@H]1CN(C)C(=O)C1CCCCC1	-11.4
C[C@@H]1CN([C@@H](C)CO)C(=O)c2cc(-c3cccc(C(=O)N(C)C)c3)cnc2O[C@H]1CN(C)C(=O)Cc1ccccn1	3.4
COc1cccc(C(=O)Nc2ccc(C(=O)O)cc2)c1	-112.7
Cc1cc(C)cc(Oc2ccc(NC(=O)C3CC=CCC3C(=O)O)cc2)c1 (stereo not drawn)	32.1*
CCCC#Cc1ccc2c(c1)O[C@H](CN(C)C(=O)CC)[C@H](C)CN([C@@H](C)CO)S2(=O)=O	-1.2
C[C@@H]1CN([C@H](C)CO)C(=O)c2cc(C3=CCCCC3)cnc2O[C@H]1CN(C)CC1CCOCC1	-18.0
C[C@@H]1CN([C@H](C)CO)S(=O)(=O)c2ccc(C#CCN(C)C)cc2O[C@H]1CN(C)C(=O)CN(C)C	5.7
Cc1ccc(C(=O)C2=C(O)C(=O)N(CCCN3CCOCC3)C23C(=O)N(C)c2ccccc23)o1 (stereo not drawn)	31.8*
C[C@H]1CN([C@@H](C)CO)S(=O)(=O)c2ccc(C#CC(C)(C)O)cc2O[C@H]1CN(C)C(=O)C1CCC1	4.9
CC(C)C#Cc1ccc2c(c1)O[C@H](CN(C)C(=O)c1ccncc1)[C@H](C)CN([C@H](C)CO)S2(=O)=O	52.8*
COCC#Cc1ccc2c(c1)O[C@@H](CN(C)C(=O)C1CCOCC1)[C@H](C)CN([C@H](C)CO)S2(=O)=O	-8.6
CN1[C@@H](CO)[C@@H]2c3ccccc3N(C(=O)Nc3cc(F)ccc3F)C[C@@H]21	33.3*
C[C@H](CO)N1C[C@H](C)[C@H](CN(C)Cc2ccc(F)cc2)Oc2cc(C#Cc3ccccn3)ccc2S1(=O)=O	12.5
SMILES	miR122 inh
C[C@H](NC(=O)C[C@H]1CC[C@@H]2[C@@H](COc3ccc(NS(=O)(=O)c4ccc(Cl)cc4)cc3C(=O)N2C)O1)c1ccccc1	45.0*
C/C=C/c1ccc2c(c1)O[C@H](CN(C)C(=O)CC1CC1)[C@H](C)CN([C@@H](C)CO)S2(=O)=O	-6.0
COc1cccc(-c2cnc3c(c2)C(=O)N([C@H](C)CO)C[C@H](C)[C@@H](CN(C)CC2CCOCC2)O3)c1	5.0
C[C@H]1CN([C@@H](C)CO)C(=O)c2cc(C#Cc3ccccc3)cnc2O[C@H]1CN(C)C(=O)c1ccccn1	8.8
COc1ccccc1-c1ccc2c(c1)O[C@H](CN(C)S(=O)(=O)c1ccc(C)cc1)[C@H](C)CN([C@@H](C)CO)S2(=O)=O	-33.3
C[C@@H]1CN([C@@H](C)CO)S(=O)(=O)c2ccc(C3=CCCCC3)cc2O[C@H]1CN(C)S(C)(=O)=O	3.9
C[C@H](CO)N1C[C@H](C)[C@@H](CN(C)Cc2cncnc2)Oc2cc(C#CC3CCCC3)ccc2S1(=O)=O	-95.2
C[C@H](CO)N1C[C@H](C)[C@H](CN(C)C(=O)Nc2ccc3c(c2)OCO3)Oc2ncc(-c3ccc(F)cc3)cc2C1=O	-24.1
O=c1c2ccccc2nc(/C=C/c2ccc([N+](=O)[O-])o2)n1CCCO	80.4*
COc1cccc(-c2cnc3c(c2)C(=O)N([C@H](C)CO)C[C@@H](C)[C@H](CN(C)Cc2ccccc2)O3)c1	-6.8
C[C@H]1CN([C@@H](C)CO)S(=O)(=O)c2ccc(-c3cncnc3)cc2O[C@@H]1CN(C)C(=O)Cc1cccnc1	1.0
O=S(=O)(C/C(=C/CO)S(=O)(=O)c1ccccc1)c1ccccc1	72.5*
C[C@H](CO)N1C[C@H](C)[C@H](CN(C)C(=O)CCN2CCCCC2)Oc2ncc(C#Cc3ccccn3)cc2C1=O	-3.2
C[C@H](CO)N1C[C@H](C)[C@H](CN(C)C(=O)C2CC2)Oc2ncc(-c3cccnc3)cc2C1=O	-8.7
C[C@H]1CN([C@@H](C)CO)S(=O)(=O)c2ccc(-c3cncnc3)cc2O[C@H]1CN(C)C(=O)Cc1ccncc1	3.4
C[C@H]1CN([C@@H](C)CO)C(=O)c2cc(/C=C/c3ccccc3)cnc2O[C@H]1CN(C)S(=O)(=O)c1ccc(F)cc1	16.5
CO[C@@H]1CN(C)C(=O)c2cc(NC(=O)Nc3ccccc3)ccc2OC[C@H](C)NC[C@@H]1C	-2.4
CCN(CC)CCOc1cccc(C(C)C)c1	35.8*
C[C@H]1CN([C@@H](C)CO)S(=O)(=O)c2ccc(-c3cccc(C#N)c3)cc2O[C@@H]1CN(C)Cc1ccccn1	-0.5
Cc1ccc(-c2ccc3c(c2)O[C@H](CN(C)C(=O)CC2CC2)[C@H](C)CN([C@@H](C)CO)S3(=O)=O)cc1	52.5*
C[C@H](CO)N1C[C@H](C)[C@@H](CN(C)Cc2ccc(Oc3ccccc3)cc2)Oc2ncc(-c3cccnc3)cc2C1=O	0.2
C[C@@H]1CN([C@@H](C)CO)S(=O)(=O)c2ccc(C#Cc3ccc(F)cc3)cc2O[C@H]1CN(C)S(=O)(=O)c1cn(C)cn1	-2.5
COc1cccc(-c2ccc3c(c2)O[C@H](CN(C)Cc2cccnc2)[C@H](C)CN([C@H](C)CO)S3(=O)=O)c1	1.5
COc1ccccc1C#Cc1ccc2c(c1)O[C@H](CN(C)Cc1cncnc1)[C@H](C)CN([C@@H](C)CO)S2(=O)=O	-12.0
C[C@@H]1CN([C@@H](C)CO)C(=O)c2cc(-c3cccc(F)c3)cnc2O[C@H]1CN(C)C(=O)Nc1ccccc1F	-0.1
C[C@H]1CN([C@@H](C)CO)S(=O)(=O)c2ccc(-c3ccc(C(=O)N(C)C)cc3)cc2O[C@H]1CN(C)C	4.8
C[C@@H]1CN([C@@H](C)CO)C(=O)c2cccc(NC(=O)Nc3ccccc3)c2O[C@H]1CN(C)Cc1ccc(C(F)(F)F)cc1	-114.8
Cc1ccc(-n2ncc(C(=O)Nc3cc(Cl)ccc3C)c2C2CCNCC2)cc1C	35.7*
COc1cccc(-c2cnc3c(c2)C(=O)N([C@@H](C)CO)C[C@@H](C)[C@@H](CN(C)Cc2ccccc2)O3)c1	-4.5

Source: PubChem (Broad Institute)
